Results filed as inconclusive are left out. Entries that show only a call come without a potency. The source made the active and inactive calls. Unless noted, calls come from the whole dose curve; as a rule, active = well fitted curve in the direction sought with a large enough effect in the repeat runs; inconclusive = weak or mixed curves; inactive = no such curve, though single readings can be large; an effect the other way counts as inactive or inconclusive.
Columns and labels:
[1] = target: Aryl hydrocarbon receptor (Homo sapiens) (UniProt P35869); assay: qHTS assay to identify small molecule that activate the aryl hydrocarbon receptor (AhR) signaling pathway (AID 743085); note: nearly all actives have a fitted effect of over 15% in size; note: potency is the fitted concentration of half-maximal effect;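 for activation: HG2L7.5c1 human HepG2 liver cells with stably integrated DRE-driven firefly reporter; series mostly up to about 70 µM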
Sequence of Aryl hydrocarbon receptor (Homo sapiens) (P35869 whole entry, looked up): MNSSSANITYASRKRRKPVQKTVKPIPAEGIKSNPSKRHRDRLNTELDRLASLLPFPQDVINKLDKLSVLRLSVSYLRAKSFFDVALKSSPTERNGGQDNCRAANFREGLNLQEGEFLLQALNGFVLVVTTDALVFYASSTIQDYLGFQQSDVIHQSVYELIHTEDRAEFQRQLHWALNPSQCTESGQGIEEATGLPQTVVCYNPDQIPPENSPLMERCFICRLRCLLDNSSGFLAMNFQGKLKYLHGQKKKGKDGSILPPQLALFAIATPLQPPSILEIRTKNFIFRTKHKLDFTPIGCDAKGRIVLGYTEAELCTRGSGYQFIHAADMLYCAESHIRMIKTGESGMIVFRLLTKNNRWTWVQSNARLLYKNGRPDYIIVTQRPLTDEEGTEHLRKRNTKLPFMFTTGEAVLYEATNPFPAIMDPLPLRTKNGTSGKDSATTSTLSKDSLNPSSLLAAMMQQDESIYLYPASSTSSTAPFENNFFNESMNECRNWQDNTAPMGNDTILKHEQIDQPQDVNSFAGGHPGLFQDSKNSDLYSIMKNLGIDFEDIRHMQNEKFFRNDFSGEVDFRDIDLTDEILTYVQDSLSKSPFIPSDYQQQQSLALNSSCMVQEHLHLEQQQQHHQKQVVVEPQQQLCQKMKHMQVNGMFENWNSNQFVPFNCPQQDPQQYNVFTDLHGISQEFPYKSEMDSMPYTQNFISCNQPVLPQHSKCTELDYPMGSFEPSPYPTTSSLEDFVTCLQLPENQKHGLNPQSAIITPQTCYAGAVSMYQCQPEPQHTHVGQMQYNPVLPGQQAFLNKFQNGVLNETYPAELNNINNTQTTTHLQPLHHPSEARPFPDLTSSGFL
Summary of the method: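 AhR agonist activity is inferred from enhanced light output of a DRE-controlled firefly luciferase reporter in HepG2 cells, measured with ONE-Glo following 24 h treatment at 37C.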

[2] = qHTS assay to identify small molecule that activate the aryl hydrocarbon receptor (AhR) signaling pathway - cell viability counter screen (AID 743086);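 note: HepG2 liver cells carrying the AhR DRE luciferase reporter; series mostly up to about 70 µM; nearly all actives have a fitted effect of over 45% in size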
Summary of the method: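 HepG2-AhR-luc (HG2L7.5c1) cells, 4000/well, treated 24 h at 37 C with compound; viability measured as CellTiter-Fluor fluorescence after 30 min in the same wells as the luciferase read.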

[3] = target: Peroxisome proliferator-activated receptor gamma (Homo sapiens) (UniProt P37231); assay: qHTS assay to identify small molecule agonists of the peroxisome proliferator-activated receptor gamma (PPARg) signaling pathway (AID 743094; active = well fitted activation curve with a large enough effect in the signal ratio in the repeat runs, not every such curve was filed as active; the % refers to the signal ratio)
Sequence of Peroxisome proliferator-activated receptor gamma (Homo sapiens) (P37231 whole entry, looked up): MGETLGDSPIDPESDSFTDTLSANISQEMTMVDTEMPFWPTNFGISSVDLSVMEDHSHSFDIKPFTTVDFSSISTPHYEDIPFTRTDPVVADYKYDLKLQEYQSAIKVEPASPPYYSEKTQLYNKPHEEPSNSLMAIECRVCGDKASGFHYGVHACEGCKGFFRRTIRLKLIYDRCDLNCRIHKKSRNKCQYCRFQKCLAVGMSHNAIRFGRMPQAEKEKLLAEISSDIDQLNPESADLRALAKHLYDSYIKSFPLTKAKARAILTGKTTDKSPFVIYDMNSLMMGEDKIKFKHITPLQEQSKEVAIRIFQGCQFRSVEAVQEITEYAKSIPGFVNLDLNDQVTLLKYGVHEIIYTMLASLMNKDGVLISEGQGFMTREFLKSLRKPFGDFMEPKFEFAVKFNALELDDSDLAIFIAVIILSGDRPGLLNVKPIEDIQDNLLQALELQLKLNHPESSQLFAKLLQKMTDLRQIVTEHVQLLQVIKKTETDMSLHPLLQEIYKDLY
Summary of the method: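 Agonism was assessed in a beta-lactamase reporter system, HEK293H cells with a stably integrated UAS-bla construct under PPARg control; the 17 h treatment at 37C preceded a 1 h room-temperature FRET substrate read.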

[4] = target: Peroxisome proliferator-activated receptor gamma (Homo sapiens) (UniProt P37231); assay: qHTS assay to identify small molecule antagonists of the peroxisome proliferator-activated receptor gamma (PPARg) signaling pathway (AID 743191; calls by dose curve; note: nearly all actives have a fitted effect of over 30% in size; note: potency is the fitted concentration of half-maximal effect)
Summary of the method: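 GeneBLAzer PPARg UAS-bla HEK293H cells, 5 h post-plating, exposed to compounds 17 h at 37C. LiveBLAzer B/G FRET substrate added for 1 h at room temperature; beta-lactamase reporter read by fluorescence intensity.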

[5] = qHTS assay for small molecule agonists of the antioxidant response element (ARE) signaling pathway (AID 743202; active = well fitted activation curve with a large enough effect in the signal ratio in the repeat runs, not every such curve was filed as active; the % refers to the signal ratio)
Summary of the method: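 HepG2 ARE-bla reporter line, 2,000 cells/well; 5 h preincubation 37 C/5% CO2; compound (DMSO) 16 h 37 C; B/G FRET substrate 2 h RT; fluorescence intensity.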

[6] = qHTS assay for small molecule agonists of the antioxidant response element (ARE) signaling pathway - cell viability counter screen (AID 743203; calls by dose curve; note: nearly all actives have a fitted effect of over 55% in size; note: potency is the fitted concentration of half-maximal effect)
Summary of the method: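 ATP content via CellTiter-Glo luminescence served as the viability measure. Cells: ARE-bla HepG2, 2,000 per well. Exposure: 16 hrs, 37C/5% CO2.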

[7] = qHTS assay for small molecule activators of the heat shock response signaling pathway - cell viability counter screen (AID 743209); note: nearly all actives have a fitted effect of over 50% in size
Summary of the method: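 Compounds dissolved in DMSO were added to overnight-plated HSE-bla HeLa cells and left 5 h at 37 C. Cell viability was quantified by luminescence using CellTiter-Glo.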

[8] = qHTS assay for small molecule activators of the heat shock response signaling pathway (AID 743210; active = well fitted activation curve with a large enough effect in the signal ratio in the repeat runs, with a control signal flat, not every such curve was filed as active; the % refers to the signal ratio;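 note: HeLa cells with beta-lactamase reporter driven by heat shock elements; series mostly up to about 63 µM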)
Summary of the method: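 Beta-lactamase reporter read-out: FRET substrate fluorescence after 2.5 h at RT, following 5 h compound treatment at 37 C of HeLa cells carrying HSE-driven bla reporter; quantitative HTS format.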

[9] = qHTS assay to identify small molecule agonists of the peroxisome proliferator-activated receptor delta (PPARd) signaling pathway - cell viability counter screen (AID 743211); note: nearly all actives have a fitted effect of over 55% in size; note: potency is the fitted concentration of half-maximal effect
Summary of the method: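 qHTS cell viability: PPARd-bla HEK293H; 17 h cpd, 37C; CellTiter-Glo, luminescence at 30 min RT.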

[10] = target: Peroxisome proliferator-activated receptor delta (Homo sapiens) (UniProt Q03181); assay: qHTS assay to identify small molecule agonists of the peroxisome proliferator-activated receptor delta (PPARd) signaling pathway (AID 743212; calls by dose curve)
Sequence of Peroxisome proliferator-activated receptor delta (Homo sapiens) (Q03181 whole entry, looked up): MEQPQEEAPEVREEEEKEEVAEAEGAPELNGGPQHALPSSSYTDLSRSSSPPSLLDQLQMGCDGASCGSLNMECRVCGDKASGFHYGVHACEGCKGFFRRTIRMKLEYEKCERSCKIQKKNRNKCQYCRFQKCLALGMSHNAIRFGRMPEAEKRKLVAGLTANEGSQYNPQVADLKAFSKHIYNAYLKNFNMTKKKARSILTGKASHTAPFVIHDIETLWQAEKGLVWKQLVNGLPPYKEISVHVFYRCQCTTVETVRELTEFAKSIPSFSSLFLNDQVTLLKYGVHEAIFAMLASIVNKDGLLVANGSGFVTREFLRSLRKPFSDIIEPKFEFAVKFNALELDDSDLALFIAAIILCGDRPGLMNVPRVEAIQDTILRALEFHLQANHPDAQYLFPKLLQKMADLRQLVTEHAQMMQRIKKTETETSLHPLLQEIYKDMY
Summary of the method: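 Read-out: beta-lactamase FRET fluorescence after 2 h room-temperature incubation with LiveBLAzer B/G substrate. Cells were HEK293H carrying a UAS-bla reporter for PPARd, treated at 37 C with DMSO-dissolved compounds.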

[11] = target: Peroxisome proliferator-activated receptor delta (Homo sapiens) (UniProt Q03181); assay: qHTS assay to identify small molecule antagonists of the peroxisome proliferator-activated receptor delta (PPARd) signaling pathway (AID 743215; active = well fitted inhibition curve with a large enough effect in the signal ratio in the repeat runs, not every such curve was filed as active; the % refers to the signal ratio;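 note: cells stimulated with agonist L165041 at 300 nM final during compound exposure; series mostly up to about 62 µM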)
Summary of the method: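 Here, a reporter line (HEK293H, beta-lactamase under a UAS) measures PPARd signaling. Compounds are tested against agonist L165041 at 300 nM final concentration over 17 h at 37 C, with fluorescence read after substrate.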

[12] = qHTS assay to identify small molecule antagonists of the farnesoid-X-receptor (FXR) signaling pathway - cell viability counter screen (AID 743221; active = well fitted cell-killing curve with a large enough effect in the repeat runs, not every such curve was filed as active; note: nearly all actives have a fitted effect of over 50% in size)
Summary of the method: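 After a 5 h settling period, FXR-bla HEK 293T cells receive compound and chenodeoxycholic acid (50 uM final) and incubate 16 h at 37 C; CellTiter-Glo luminescence, read after 30 min at room temperature, reports cell viability.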

[13] = target: Vitamin D3 receptor (Homo sapiens) (UniProt P11473); assay: qHTS assay to identify small molecule agonists of the vitamin D receptor (VDR) signaling pathway (AID 743222; calls by dose curve)
Sequence of Vitamin D3 receptor (Homo sapiens) (P11473 whole entry, looked up): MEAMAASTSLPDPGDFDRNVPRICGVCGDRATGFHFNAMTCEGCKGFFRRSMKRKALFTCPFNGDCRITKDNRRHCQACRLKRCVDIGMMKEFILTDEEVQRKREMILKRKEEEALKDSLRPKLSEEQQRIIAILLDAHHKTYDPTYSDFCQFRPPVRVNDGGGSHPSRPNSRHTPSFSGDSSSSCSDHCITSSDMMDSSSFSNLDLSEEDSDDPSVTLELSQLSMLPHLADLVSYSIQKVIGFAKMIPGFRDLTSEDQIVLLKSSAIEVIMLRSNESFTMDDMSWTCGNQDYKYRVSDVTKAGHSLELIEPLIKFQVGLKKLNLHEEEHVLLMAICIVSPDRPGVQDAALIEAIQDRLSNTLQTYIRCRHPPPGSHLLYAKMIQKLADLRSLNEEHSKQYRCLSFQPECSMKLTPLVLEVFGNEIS
Summary of the method: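 Tox21 cell reporter format: VDR-bla line, 16 h compound exposure in 5% CO2 at 37C, then fluorescence intensity after 2 h with LiveBLAzer B/G FRET substrate.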

[14] = target: Vitamin D3 receptor (Homo sapiens) (UniProt P11473); assay: qHTS assay to identify small molecule antagonists of the vitamin D receptor (VDR) signaling pathway (AID 743223; active = well fitted inhibition curve with a large enough effect in the signal ratio in the repeat runs, not every such curve was filed as active; the % refers to the signal ratio)
Summary of the method: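 Reporter line VDR-bla; stimulus 1alpha,25-(OH)2 vitamin D3, 3 nM final; compound co-addition, 16 h 37C/5% CO2; LiveBLAzer B/G substrate 2 h RT; fluorescence intensity.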

[15] = qHTS assay to identify small molecule agonists of the vitamin D receptor (VDR) signaling pathway - cell viability counter screen (AID 743224); note: nearly all actives have a fitted effect of over 50% in size; note: potency is the fitted concentration of half-maximal effect
Summary of the method: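 CellTiter-Glo viability readout on VDR-bla cells, measured after 16 h of compound treatment at 37C in the same wells.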

[16] = target: Bile acid receptor (Homo sapiens) (UniProt Q96RI1); assay: qHTS assay to identify small molecule antagonists of the farnesoid-X-receptor (FXR) signaling pathway (AID 743217; active = well fitted inhibition curve with a large enough effect in the signal ratio in the repeat runs, not every such curve was filed as active; the % refers to the signal ratio)
Sequence of Bile acid receptor (Homo sapiens) (Q96RI1 whole entry, looked up): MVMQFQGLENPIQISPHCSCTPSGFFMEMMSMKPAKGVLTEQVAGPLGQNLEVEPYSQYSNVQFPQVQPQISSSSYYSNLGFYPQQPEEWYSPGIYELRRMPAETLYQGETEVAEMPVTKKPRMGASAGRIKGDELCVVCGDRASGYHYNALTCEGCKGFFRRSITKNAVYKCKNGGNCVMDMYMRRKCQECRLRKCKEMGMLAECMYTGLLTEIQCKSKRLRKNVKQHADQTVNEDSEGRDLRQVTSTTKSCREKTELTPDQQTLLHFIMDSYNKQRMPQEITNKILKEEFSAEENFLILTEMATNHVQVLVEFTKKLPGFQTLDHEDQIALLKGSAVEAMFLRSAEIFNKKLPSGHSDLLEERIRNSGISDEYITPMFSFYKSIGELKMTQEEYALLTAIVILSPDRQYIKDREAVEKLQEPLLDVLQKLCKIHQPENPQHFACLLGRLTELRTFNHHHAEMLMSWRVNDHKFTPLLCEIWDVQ
Summary of the method: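 Test compounds are pin-transferred onto FXR-bla HEK 293T cells, then chenodeoxycholic acid is added at 50 uM final. After 16 h at 37 °C, LiveBLAzer B/G substrate is applied for 2 h at room temperature and fluorescence read.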

[17] = target: Bile acid receptor (Homo sapiens) (UniProt Q96RI1); assay: qHTS assay to identify small molecule agonists of the farnesoid-X-receptor (FXR) signaling pathway (AID 743220; active = well fitted activation curve with a large enough effect in the signal ratio in the repeat runs, not every such curve was filed as active; the % refers to the signal ratio)
Summary of the method: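 FXR-UAS-bla HEK 293T cells carrying a UAS-driven beta-lactamase reporter were plated for 5 h at 37C/5% CO2, then exposed to DMSO-dissolved Tox21 10K compounds for 16 h at 37C. A LiveBLAzer B/G FRET substrate was loaded for 2 h at room temperature before fluorescence reading.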

[18] = qHTS assay to identify small molecule agonists of the farnesoid-X-receptor (FXR) signaling pathway - cell viability counter screen (AID 743218); note: nearly all actives have a fitted effect of over 45% in size; note: potency is the fitted concentration of half-maximal effect
Summary of the method: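 Quantitative HTS counter screen measuring ATP-based viability via CellTiter-Glo luminescence in HEK 293T cells carrying a UAS-driven beta-lactamase reporter, after 16 h compound exposure at 37 C.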

[19] = qHTS assay to identify small molecule antagonists of the peroxisome proliferator-activated receptor gamma (PPARg) signaling pathway - cell viability counter screen (AID 743194); note: nearly all actives have a fitted effect of over 55% in size
Summary of the method: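 Cytotoxicity counter screen in PPARg-bla HEK293H cells, same wells as reporter assay. Compounds plus 50 nM rosiglitazone (final) for 17 h at 37 C, then viability read by CellTiter-Glo luminescence.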

[20] = qHTS assay to identify small molecule antagonists of the peroxisome proliferator-activated receptor delta (PPARd) signaling pathway - cell viability counter screen (AID 743213); note: nearly all actives have a fitted effect of over 50% in size
Summary of the method: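 PPARd-bla HEK293H cells (3000/well) got compound plus 300 nM L165041 agonist for 17 h at 37 C. Viability in the same wells came from CellTiter-Glo luminescence after 30 min at room temperature.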

Structure (SMILES) | Potency [1] | Potency [2] | Potency [3] | Potency [4] | Potency [5] | Potency [6] | Potency [7] | Potency [8] | Potency [9] | Potency [10] | Potency [11] | Potency [12] | Potency [13] | outcome [14] | Potency [15] | Potency [16] | Potency [17] | Potency [18] | Potency [19] | Potency [20]
NCC(=O)O | inactive | inactive | inactive | inactive | inactive | inactive | inactive | inactive | inactive | inactive | inactive | inactive | inactive | inactive | inactive | – | – | – | – | –
CCOC(=O)NCCOc1ccc(Oc2ccccc2)cc1 | inactive | inactive | inactive | 38.9 µM (active) | – | inactive | inactive | – | inactive | inactive | – | inactive | inactive | inactive | inactive | inactive | inactive | – | – | –
CCCCCCCCCCCCCCOS(=O)(=O)O | inactive | inactive | inactive | inactive | – | 61.1 µM (active) | – | – | 43.6 µM (active) | – | inactive | – | – | inactive | 43.6 µM (active) | – | – | 54.9 µM (active) | – | –
OC(CN1CCC(Cc2ccc(F)cc2)CC1)c1ccc(Cl)cc1 (configuration not stated) | inactive | inactive | inactive | inactive | – | – | inactive | – | inactive | – | – | inactive | – | – | – | inactive | inactive | – | inactive | inactive
NCC(=O)CCC(=O)O | inactive | inactive | inactive | inactive | – | inactive | inactive | inactive | inactive | – | – | inactive | – | inactive | inactive | inactive | inactive | inactive | inactive | inactive
O=CC1CC=CCC1 (configuration not stated) | inactive | inactive | inactive | – | inactive | inactive | inactive | inactive | inactive | inactive | inactive | inactive | inactive | inactive | inactive | – | inactive | – | inactive | inactive
CC(C)(C)OCC1CO1 (configuration not stated) | inactive | inactive | inactive | – | inactive | inactive | inactive | inactive | inactive | inactive | inactive | inactive | inactive | inactive | inactive | – | – | inactive | inactive | inactive
CCOCC(O)COc1ccc(NC(=O)CC[S+](C)C)cc1 (configuration not stated) | 5.31 µM (active) | inactive | inactive | inactive | inactive | inactive | inactive | – | inactive | inactive | inactive | inactive | inactive | – | inactive | inactive | – | inactive | – | –
CC(=O)c1ccc2c(c1)N(CCCN1CCC(CCO)CC1)c1ccccc1S2 | inactive | inactive | inactive | inactive | inactive | – | – | – | – | – | – | – | – | – | – | – | – | 29.8 µM (active) | inactive | –

Reference: PubChem BioAssay (Tox21)
